Results on 39 compounds are retold here after PubChem BioAssay.

The source made the active and inactive calls. No rule for the calls is given here.

The inhibition is the change of the read-out against control, counted positive when it falls.

Sequence of Botulinum neurotoxin type A (Clostridium botulinum) (P0DPI0 whole entry, looked up): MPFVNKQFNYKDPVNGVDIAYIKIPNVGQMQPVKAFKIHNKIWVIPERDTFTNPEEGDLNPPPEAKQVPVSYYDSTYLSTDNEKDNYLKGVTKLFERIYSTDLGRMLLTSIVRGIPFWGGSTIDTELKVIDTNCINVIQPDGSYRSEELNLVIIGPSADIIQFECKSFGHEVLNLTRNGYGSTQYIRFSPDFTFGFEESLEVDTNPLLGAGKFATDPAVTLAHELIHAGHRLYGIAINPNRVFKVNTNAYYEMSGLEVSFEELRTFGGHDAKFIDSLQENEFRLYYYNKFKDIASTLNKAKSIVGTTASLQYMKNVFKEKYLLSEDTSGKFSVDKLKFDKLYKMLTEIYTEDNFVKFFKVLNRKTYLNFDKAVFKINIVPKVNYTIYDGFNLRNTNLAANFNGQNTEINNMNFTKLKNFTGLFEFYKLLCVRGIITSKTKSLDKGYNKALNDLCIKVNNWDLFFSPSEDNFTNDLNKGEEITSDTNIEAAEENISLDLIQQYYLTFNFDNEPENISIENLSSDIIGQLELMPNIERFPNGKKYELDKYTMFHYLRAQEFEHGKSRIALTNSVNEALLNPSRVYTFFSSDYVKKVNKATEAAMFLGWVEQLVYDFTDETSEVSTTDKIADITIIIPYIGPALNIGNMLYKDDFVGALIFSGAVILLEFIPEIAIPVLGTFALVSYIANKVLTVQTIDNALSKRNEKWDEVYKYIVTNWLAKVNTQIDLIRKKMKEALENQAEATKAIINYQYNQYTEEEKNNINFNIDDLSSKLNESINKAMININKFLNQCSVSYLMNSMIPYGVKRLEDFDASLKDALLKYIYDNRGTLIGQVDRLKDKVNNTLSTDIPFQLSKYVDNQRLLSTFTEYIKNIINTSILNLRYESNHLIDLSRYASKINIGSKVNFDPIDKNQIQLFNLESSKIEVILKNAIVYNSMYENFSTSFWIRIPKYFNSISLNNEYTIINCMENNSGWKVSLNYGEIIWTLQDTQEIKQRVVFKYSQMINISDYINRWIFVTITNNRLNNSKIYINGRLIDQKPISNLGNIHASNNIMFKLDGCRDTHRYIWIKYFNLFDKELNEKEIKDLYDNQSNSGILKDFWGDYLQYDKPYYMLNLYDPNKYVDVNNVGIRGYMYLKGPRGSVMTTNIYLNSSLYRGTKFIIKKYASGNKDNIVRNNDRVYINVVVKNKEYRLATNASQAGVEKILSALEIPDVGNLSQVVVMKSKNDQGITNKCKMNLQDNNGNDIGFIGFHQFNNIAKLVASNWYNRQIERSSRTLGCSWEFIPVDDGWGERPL

The first experiment relates to Botulinum neurotoxin type F light chain protease (Clostridium botulinum). Put plainly: Botulinum neurotoxin type F light chain protease inhibition, multiplex microsphere flow cytometry, validation set (AID 588459). The settings on record: multiplex microsphere protease substrate cleavage assay, at 10 µM, hits give high values. A general note: In flow cytometry, cells or beads pass a laser one at a time.
As to `N/C(=N\OC(=O)CCCOc1ccc(Cl)cc1Cl)c1ccncc1`, the inhibition was 3.7% (inactive).
Turning to `CS(=O)(=O)Oc1ccc2c(c1)O/C(=C\C=C\c1ccccc1)C2=O`, the inhibition is 26.9% (inactive).
Still for that read-out and setting: under `C=CCNC(=O)c1ccc(-c2cccc([N+](=O)[O-])c2)o1` stands -1.3% (inactive); under `CC1CCCC(C)N1NC(=O)c1ccc(Cl)c(S(N)(=O)=O)c1` (stereo not drawn), -0.2% (inactive).
As for `COc1ccc(CCN2C(=O)CSC2c2ccc(OC)c(OC)c2)cc1OC` (stereo not drawn), the inhibition is -3.4% (inactive).
With `CC[N+](C)(C)c1cccc(O)c1`, the inhibition is 1.7% (inactive).
On to `COc1cc2c(cc1OC)/C(=C/c1ccc(Cl)cc1)C(=O)OC2`, for which the inhibition was -0.2% (inactive).
As to `CCn1c(/C=C/c2ccccc2)nc2ccccc2c1=O`, the inhibition is 2.4% (inactive).
Take `CC(COc1ccccc1)N(CCCl)Cc1ccccc1` (stereo not drawn): the inhibition was 0.1% (inactive).
The same measure, in the same setting: under `CC(C)=CCCC(C)CN1CCC(N2CCC(C(=O)N3CCCC3)CC2)CC1` (stereo not drawn) stands 1.8% (inactive); under `NC(N)=N/N=C/c1ccc(OS(=O)(=O)c2ccccc2)cc1`, -5.1% (inactive).
Still for that read-out and setting: under `O=P(c1ccccc1)(c1ccccc1)c1nc(-c2ccc(Cl)cc2)oc1N1CCOCC1` stands -1% (inactive).
`COc1cc2c(cc1OC)C1(CCCC1)CNC2c1cccc([N+](=O)[O-])c1` (stereo not drawn): the inhibition was 1% (inactive).
With `CCOC(=O)c1ccc(N2C(=O)C(CC(=O)NC)N(CCc3ccc(OC)c(OC)c3)C2=S)cc1` (stereo not drawn), the inhibition is -0.6% (inactive).
Regarding `COc1ccc(CNC(=O)C2CCCN2C)cc1OC` (stereo not drawn), the inhibition is 0.4% (inactive).
Regarding `Cc1cccc(Oc2coc3cc(OC(=O)c4cncc(Br)c4)ccc3c2=O)c1`, the inhibition was 2.1% (inactive).
On the same count and under the same terms, with `Cc1cc(/C=N/O)c(C)n1-c1ccc(Br)cc1` the figure was 1.9% (inactive); with `CC(=O)[C@H]1CC[C@H]2[C@@H]3CCC4=CC(=O)CC[C@]4(C)[C@H]3[C@H](O)C[C@]12C`, -0.3% (inactive); with `O=C1c2ccccc2C(=O)N1/N=C/c1ccc(Oc2ccc([N+](=O)[O-])cn2)cc1`, 0.2% (inactive).
The same measure, in the same setting: with `O=C(OCC1OC2OC3(CCCCC3)OC2C2OC3(CCCCC3)OC12)c1ccccc1` (stereo not drawn) the figure was -3.1% (inactive); with `O=C(O)CCCCCCNC(=O)c1cncc(O)c1`, -1.8% (inactive).
On to `CCOc1ccc2nc(NC(=O)NC3CCCCC3)sc2c1`, for which the inhibition was 0% (inactive).
`COc1cc(NC(=S)NN2CCN(C)CC2)cc(OC)c1OC`: the inhibition was 5.5% (inactive).
For `CC(=O)N(CCC1(C(C)C)CCOC(C)(C)C1)Cc1ccco1` (stereo not drawn), the inhibition was -2% (inactive).
Consider `CSCCC1NC2(C(=O)Nc3ccc(Cl)cc32)[C@@H]2C(=O)N(C3CCCC3)C(=O)[C@H]12` (stereo partly drawn), for which the inhibition is 0.8% (inactive).
`Cc1ccc(CN2CCN(CCCc3ccccc3)CC2CCO)cc1` (stereo not drawn): the inhibition was 0.2% (inactive).
For the compound `C/C=C/c1ccc(OCCCCN2CC(C)CC(C)C2)c(OC)c1` (stereo not drawn), the inhibition is 3.1% (inactive).
Turning to `COc1ccc([C@@H]2Sc3ccccc3N(CCN(C)C)C(=O)[C@@H]2OC(C)=O)cc1`, the inhibition is -1.7% (inactive).
As for `CC/C(=C(\c1ccc(O)cc1)c1ccc(OCCN(C)C)cc1)c1ccccc1`, the inhibition was 2.7% (inactive).
For the compound `COc1ccccc1/C=C/CN1CCN(Cc2ccc(F)cc2)C(CCO)C1` (stereo not drawn), the inhibition is 5.5% (inactive).
In the case of `N#C/C(=C\c1ccc(O)c(O)c1)C(=O)NCCCc1ccccc1`, the inhibition was 1.8% (inactive).
Take `CC(C(=O)O)c1ccc(-c2ccccc2)c(F)c1` (stereo not drawn): the inhibition was 5.7% (inactive).
With `COc1cc2[nH]c3c(=O)n(CCN4CCOCC4)cnc3c2cc1OC`, the inhibition was 0.3% (inactive).
As to `O=C1[C@@H]2[C@H](Cc3ccc(O)cc3)N[C@]3(C(=O)Nc4ccccc43)[C@@H]2C(=O)N1c1ccc(F)cc1`, the inhibition was 1.3% (inactive).
Regarding `O=C1OCCN1/N=C/c1ccc([N+](=O)[O-])o1`, the inhibition was 2.9% (inactive).
In the case of `CC1CCN(CCOCCOc2ccccc2Br)CC1`, the inhibition is 1.2% (inactive).
The same measure, in the same setting: under `CCCOc1ccc(-c2cc(C(=O)NCC3CCCO3)c3ccccc3n2)cc1` (stereo not drawn) stands -0.2% (inactive); under `Cc1coc2c1c(C)cc1oc(=O)c(Cc3ccccc3)c(C)c12`, 1.9% (inactive).
Take `COC(=O)C1=NN(C(=O)c2cccc(Br)c2)C(O)(c2ccc(Cl)cc2)C1` (stereo not drawn): the inhibition is 3.1% (inactive).

The next experiment has as its target Botulinum neurotoxin type A (Clostridium botulinum) (UniProt P0DPI0). Nature of the experiment: BoNT/A light chain protease inhibitors, biochemical, multiplex microsphere flow cytometry, validation set (AID 588460). The settings on record: at 10 µM, hits give high values.
In the case of `N/C(=N\OC(=O)CCCOc1ccc(Cl)cc1Cl)c1ccncc1`, the inhibition was 0.1% (inactive).
For `CS(=O)(=O)Oc1ccc2c(c1)O/C(=C\C=C\c1ccccc1)C2=O`, the inhibition was 28.3% (inactive).
With `C=CCNC(=O)c1ccc(-c2cccc([N+](=O)[O-])c2)o1`, the inhibition is -0.6% (inactive).
Consider `CC1CCCC(C)N1NC(=O)c1ccc(Cl)c(S(N)(=O)=O)c1` (stereo not drawn), for which the inhibition was 0.8% (inactive).
Regarding `COc1ccc(CCN2C(=O)CSC2c2ccc(OC)c(OC)c2)cc1OC` (stereo not drawn), the inhibition is 0.4% (inactive).
Consider `CC[N+](C)(C)c1cccc(O)c1`, for which the inhibition was -0.2% (inactive).
Still for that read-out and setting: with `COc1cc2c(cc1OC)/C(=C/c1ccc(Cl)cc1)C(=O)OC2` the figure was 0.8% (inactive); with `CCn1c(/C=C/c2ccccc2)nc2ccccc2c1=O`, -1.7% (inactive); with `CC(COc1ccccc1)N(CCCl)Cc1ccccc1` (stereo not drawn), -2.7% (inactive).
`CC(C)=CCCC(C)CN1CCC(N2CCC(C(=O)N3CCCC3)CC2)CC1` (stereo not drawn): the inhibition was -0.4% (inactive).
For the compound `NC(N)=N/N=C/c1ccc(OS(=O)(=O)c2ccccc2)cc1`, the inhibition is -1.5% (inactive).
For the compound `O=P(c1ccccc1)(c1ccccc1)c1nc(-c2ccc(Cl)cc2)oc1N1CCOCC1`, the inhibition is -1.2% (inactive).
In the case of `COc1cc2c(cc1OC)C1(CCCC1)CNC2c1cccc([N+](=O)[O-])c1` (stereo not drawn), the inhibition is 0.1% (inactive).
`CCOC(=O)c1ccc(N2C(=O)C(CC(=O)NC)N(CCc3ccc(OC)c(OC)c3)C2=S)cc1` (stereo not drawn): the inhibition is -0.4% (inactive).
For `COc1ccc(CNC(=O)C2CCCN2C)cc1OC` (stereo not drawn), the inhibition is -2.5% (inactive).
Regarding `Cc1cccc(Oc2coc3cc(OC(=O)c4cncc(Br)c4)ccc3c2=O)c1`, the inhibition was 0.8% (inactive).
For `Cc1cc(/C=N/O)c(C)n1-c1ccc(Br)cc1`, the inhibition is 1.1% (inactive).
Take `CC(=O)[C@H]1CC[C@H]2[C@@H]3CCC4=CC(=O)CC[C@]4(C)[C@H]3[C@H](O)C[C@]12C`: the inhibition is -1.3% (inactive).
On to `O=C1c2ccccc2C(=O)N1/N=C/c1ccc(Oc2ccc([N+](=O)[O-])cn2)cc1`, for which the inhibition is 0.8% (inactive).
Regarding `O=C(OCC1OC2OC3(CCCCC3)OC2C2OC3(CCCCC3)OC12)c1ccccc1` (stereo not drawn), the inhibition is 2.6% (inactive).
In the case of `O=C(O)CCCCCCNC(=O)c1cncc(O)c1`, the inhibition was 0.2% (inactive).
On the same count and under the same terms, under `CCOc1ccc2nc(NC(=O)NC3CCCCC3)sc2c1` stands -1.5% (inactive); under `COc1cc(NC(=S)NN2CCN(C)CC2)cc(OC)c1OC`, -0.6% (inactive).
As for `CC(=O)N(CCC1(C(C)C)CCOC(C)(C)C1)Cc1ccco1` (stereo not drawn), the inhibition was -1.4% (inactive).
For the compound `CSCCC1NC2(C(=O)Nc3ccc(Cl)cc32)[C@@H]2C(=O)N(C3CCCC3)C(=O)[C@H]12` (stereo partly drawn), the inhibition is -1.4% (inactive).
Same read-out and setting: with `Cc1ccc(CN2CCN(CCCc3ccccc3)CC2CCO)cc1` (stereo not drawn) the figure was -0.2% (inactive).
In the case of `C/C=C/c1ccc(OCCCCN2CC(C)CC(C)C2)c(OC)c1` (stereo not drawn), the inhibition is -0.5% (inactive).
As to `COc1ccc([C@@H]2Sc3ccccc3N(CCN(C)C)C(=O)[C@@H]2OC(C)=O)cc1`, the inhibition was 0.1% (inactive).
Turning to `CC/C(=C(\c1ccc(O)cc1)c1ccc(OCCN(C)C)cc1)c1ccccc1`, the inhibition was -0.2% (inactive).
On to `COc1ccccc1/C=C/CN1CCN(Cc2ccc(F)cc2)C(CCO)C1` (stereo not drawn), for which the inhibition is -0.2% (inactive).
For `N#C/C(=C\c1ccc(O)c(O)c1)C(=O)NCCCc1ccccc1`, the inhibition was 1.2% (inactive).
Take `CC(C(=O)O)c1ccc(-c2ccccc2)c(F)c1` (stereo not drawn): the inhibition is 0.5% (inactive).
Turning to `COc1cc2[nH]c3c(=O)n(CCN4CCOCC4)cnc3c2cc1OC`, the inhibition was 0.1% (inactive).
Regarding `O=C1[C@@H]2[C@H](Cc3ccc(O)cc3)N[C@]3(C(=O)Nc4ccccc43)[C@@H]2C(=O)N1c1ccc(F)cc1`, the inhibition is 1.7% (inactive).
Consider `O=C1OCCN1/N=C/c1ccc([N+](=O)[O-])o1`, for which the inhibition is -0.4% (inactive).
With `CC1CCN(CCOCCOc2ccccc2Br)CC1`, the inhibition was 0.3% (inactive).
For `CCCOc1ccc(-c2cc(C(=O)NCC3CCCO3)c3ccccc3n2)cc1` (stereo not drawn), the inhibition is -0.7% (inactive).
Turning to `Cc1coc2c1c(C)cc1oc(=O)c(Cc3ccccc3)c(C)c12`, the inhibition was -0.5% (inactive).
Turning to `COC(=O)C1=NN(C(=O)c2cccc(Br)c2)C(O)(c2ccc(Cl)cc2)C1` (stereo not drawn), the inhibition was -0.5% (inactive).
